Experimental data: ChEMBL document CHEMBL3988442, “University of Dundee, Small-Polar-MMV Screening Library” (2021)
In all, about 69,000 compounds went through this assay and about 950 (1.4%) showed an effect of 50% or more. The full list was thinned out, with strong results kept by preference.

Test system: Mycobacterium tuberculosis
Assay: Cornell M. t heat shock assay; also: in the data most compounds retested in dose-response had high values
Type: functional, organism-based
Design: dose or concentration left out as unconfirmed

SMILES	Percent Effect [%]
COc1ccc(F)c(CN2CCCC3(CCN(S(C)(=O)=O)C3)C2)c1 (configuration not stated)	-18.53
c1ccc2sc(N3CCN(c4ncnc5c4CCC5)CC3)nc2c1	-9.42
COCCn1c(-c2cccc(OC)c2)cnc1NC(=O)NCC(C)C	22.14
COc1ccccc1C(=O)NC(c1ccccn1)[C@H]1CC[C@H](CN)CC1 (some centres not stated)	95.79
CN(C(=O)C1CCCCC1)[C@@H]1CCC[C@@H](N2CCOCC2)[C@@H]1O	-6.532
COc1cccc(S(=O)(=O)NC(=O)CCC2CCCC2)c1	97.07
Cc1cnc(N2CC[C@H]3[C@@H]2CCC(=O)N3c2ccccc2)nc1.O=C(O)C(F)(F)F	36.02
Cc1cc(C)n(CC2CCCN2CC(=O)Nc2nncs2)n1 (configuration not stated)	-43.1
CN1CC[C@H]2[C@H](C[C@@H](CN3CCCC3)N2c2nccs2)C1.O=C(O)C(F)(F)F.O=C(O)C(F)(F)F.O=C(O)C(F)(F)F	17.76
Cc1oc(-c2ccccc2)nc1C(=O)NC1=NCCS1	105.4
CNC(=O)[C@@H]1[C@@H](OC(=O)Nc2ccccc2)C(=O)N(C)C12CCNCC2	60.88
COc1ccc(CN(C)c2ccc(-c3nccn3C)nn2)cc1OC	6.196
CN(C)CC(=O)N1CCC2(CCc3ccc(-c4ccncc4)cc32)CC1.O=C(O)C(F)(F)F.O=C(O)C(F)(F)F	-52.11
COCc1nc2cc(NCc3ccncc3)ccc2o1	47.84
Cc1cccc(-c2ncc(CNC(C)Cc3ncccc3C)cn2)c1 (configuration not stated)	1.404
CN1CCN(C(=O)c2cnsn2)c2ccc(F)cc21	82.14
Cc1cccc(N2CCC3(CCCN(C(=O)c4cccnc4)C3)C2)n1.O=C(O)C(F)(F)F.O=C(O)C(F)(F)F (configuration not stated)	-32.42
Cc1csc2ncc(-c3ccnc(N4CCC[C@@H]4CO)n3)c(=O)n12	-11.68
O=C(O)C(F)(F)F.O=S1(=O)c2ccccc2C2(CCN(Cc3ccccc3)C2)N1CC1CC1 (configuration not stated)	20.71
Cl.OC1(c2ccc(F)cc2)CCN(Cc2ccccc2N2CCCC2)CC1	3.038
O=C(O)C(F)(F)F.O=C(c1c[nH]cn1)N1CCC(F)(F)C2(CCN(c3ncccn3)C2)C1 (configuration not stated)	-10.36

SMILES	Percent Effect [%]
Cn1c(C2CC2)nc2c1CCN(CC(=O)Nc1nncs1)C2	13.67
CN(C)CCN1CCCC12CCN(C(=O)c1cccnc1)CC2.O=C(O)C(F)(F)F.O=C(O)C(F)(F)F	-6.366
O=C(O)C(F)(F)F.O=C(O)C(F)(F)F.c1cnc(N2CCC3(COCCN(CC4CCOCC4)C3)C2)nc1 (configuration not stated)	-23.85
COCCn1ccnc1C1CCCN(C(=O)CSCC2CC2)C1 (configuration not stated)	75.33
COCCN1CCC(c2nc3ccc(-c4ccccc4)cn3n2)CC1.O=C(O)C(F)(F)F	-23.12
CN1C(=O)CC(c2ccccc2)C12CCN(CCO)CC2.O=C(O)C(F)(F)F (configuration not stated)	13.27
O=C(O)C(F)(F)F.O=C(c1ccc(F)cc1)N1CC[C@H]2[C@H]1CCN2CC1CC1	-18.24
COc1ccccc1CN1C[C@@H]2COC[C@]2(COCc2ccncc2)C1.O=C(O)C(F)(F)F.O=C(O)C(F)(F)F	-12.91
CCN(CC)Cc1nc2c(o1)CN(S(=O)(=O)c1cccs1)C2.O=C(O)C(F)(F)F	10.46
O=C(NCc1ccccn1)[C@H]1COC[C@H]2CN(C3CCCC3)C[C@H]21.O=C(O)C(F)(F)F.O=C(O)C(F)(F)F	-26.6
O=C(O)C(F)(F)F.c1csc(CN2CCc3nnc(COc4cncnc4)n3CC2)c1	-24.48
Cc1ccc(C(=O)N2CCC3(CC2)CC(c2cnn(C)c2)CO3)cn1.O=C(O)C(F)(F)F (configuration not stated)	-3.038
O=C(Nc1ccc(N2CCCC2)nc1)N1CCc2ccccc2C1	58.68
CC(C)NC(=O)c1csc(NC2CC2)n1	28.59
CC(C)N(C)Cc1cnc2n1CCN(Cc1ccco1)C2.O=C(O)C(F)(F)F.O=C(O)C(F)(F)F	-12.15
CC(=O)N1[C@H](CN(C)C)C[C@@H]2CN(C(=O)c3cncc(C)c3)CC[C@@H]21.O=C(O)C(F)(F)F.O=C(O)C(F)(F)F	-6.193
Cc1noc(NC(=O)c2cccc(Br)c2)n1	106.8
Cc1ccc(-c2nc(CN3CCCC(Cn4cncn4)C3)cs2)o1 (configuration not stated)	9.33
Cc1cc(C(=O)N2CCN(c3nc4c(C)cccc4s3)CC2)no1	96.55
CC(CCSc1ccccc1)N1CCCN(C(N)=O)CC1 (configuration not stated)	30.42
Cn1ccnc1CN1CCc2onc(COCC3CC3)c2C1.O=C(O)C(F)(F)F	34.07

SMILES	Percent Effect [%]
CCCS(=O)(=O)NCc1ncc(C)c(OC)c1C	51.82
COc1cccc(Nc2nc(-c3ccncc3)nc3c2CNCC3)c1.Cl	9.794
CN1CCCN(C(=O)c2cnsn2)c2cc(F)ccc21	-35.83
CCc1ncnc2c1CCN(Cc1ccc3c(c1)OCO3)CC2.O=C(O)C(F)(F)F	-11.62
Cl.Cl.Clc1cccc(C[C@@H]2NCCC[C@@H]2Nc2ccccc2)c1	104.8
Cc1ccc2nc(C3CCCN3Cc3nnc(C)s3)[nH]c2c1 (configuration not stated)	-8.638
Cc1noc(C)c1CCC(=O)NCCc1cccs1	11.5
Cn1nc(CN2CCCN(C3CCCC3)CC2)c2c(Cl)cccc21	57.91
COCCN1C(=O)CC(N2CCN(c3ccc(F)cc3)CC2)C1=O (configuration not stated)	-16.16
COc1ccc(CCC2CCCCN2)cc1.Cl (configuration not stated)	-16.14
CC(=O)N1N=C(c2ccccc2)OC1C(=O)NCCc1ccc(C)cc1 (configuration not stated)	30.4
CCn1ccnc1CNc1nccc(-c2c(C)nn(C)c2C)n1	4.641
CCn1ccc(-c2cc(C(=O)O)n3nc(C)c(Cl)c3n2)n1	6.637
CCc1nnc(CN(C)c2nc(C3CCCC3)nc3c2cnn3C)o1	-3.006
COc1c(CNC(c2ccccc2)c2nccn2C)c(C)nn1C (configuration not stated)	-17.9
O=C(c1nc(COc2ccc3c(c2)OCO3)no1)N1CCCC1	24.96
Cc1csc(C(Cc2ccsc2)NC(=O)CN(C)Cc2ccccn2)n1.Cl (configuration not stated)	82.59
Cc1ccc(C(=O)Nc2c(C(=O)N(C)C)nn(C)c2C)cc1	-14.21
Cc1nc(C(=O)N[C@H]2COC[C@@H]2N2CCCCC2)cs1	-0.7621
CCN(C)S(=O)(=O)N1CCCC(c2nc(-c3ccccc3)c[nH]2)C1 (configuration not stated)	14.48
